Assay results reported in PubChem BioAssay (EPA / NIEHS).
“And” between values parts separate entries of the source, which are not always exact repeats. Equal values may be shown once. The source made the active and inactive calls. Rule for the calls: active = hit-call score of the fitted dose curve at least 0.9, where 1 is the maximum; inactive = score below 0.9.

assay: BSK_SAg_SRB: Viability Assessment in the BioMAP Diversity Plus: SAg Assay (AID 2283096); settings: primary human HUVEC with PBMC;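 note: cells read one day after compound addition; hits may be either gain or loss of signal compared with DMSO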
In short: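 Human umbilical vein endothelial cells co-cultured with PBMC, read 24 h after compound dosing. Total protein measured by sulforhodamine B staining (0.1% SRB after 10% TCA fixation, absorbance 560 nm); bidirectional fit versus DMSO baseline.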

Compound | outcome | AC50
CCOC(=O)C(C)Oc1ccc(Oc2nc3ccc(Cl)cc3o2)cc1 (centres undefined) | inactive | –
Cc1nn(C)c(Oc2ccccc2)c1C=NOCc1ccc(C(=O)OC(C)(C)C)cc1 | – | 20 µM (active)
O=C(O)c1ccccc1 | inactive | –
CCCCOC(=O)C(C)Oc1ccc(Oc2ccc(C(F)(F)F)cn2)cc1 (centres undefined) | inactive | –
CC1(C)C(C=C(Cl)Cl)C1C(=O)OCc1cccc(Oc2ccccc2)c1 (centres undefined) | – | 5.14 µM (active)
COc1nc(C)nc(NC(=O)NS(=O)(=O)c2ccccc2OCCCl)n1 | inactive | –
COC(=O)c1c(Cl)nn(C)c1S(=O)(=O)NC(=O)Nc1nc(OC)cc(OC)n1 | inactive | –
CSC(=O)c1cccc2nnsc12 | inactive | –
CCOC(=O)[C@H](C)Oc1ccc(Oc2nc3ccc(Cl)cc3o2)cc1 | inactive | –
CCCOC(=O)c1ccc(C(=O)OCCC)nc1 | inactive | –
CCC(O)=C1C(=O)CC(C(=O)O)CC1=O (centres undefined) | inactive | –
C#C[C@]1(O)CC[C@H]2[C@@H]3CCC4=CC(=O)CC[C@@H]4[C@H]3CC[C@@]21CC | inactive | –
CCCCOC(=O)[C@@H](C)Oc1ccc(Oc2ccc(C(F)(F)F)cn2)cc1 | inactive | –
CCCN(CCC)c1c([N+](=O)[O-])cc(C(F)(F)F)c(N)c1[N+](=O)[O-] | – | 14.7 µM (active)
CCNc1nc(N)nc(Cl)n1 | inactive | –
CC(C)CCCCCCc1ccc(O)cc1 | – | 13.1 µM (active)
COC(=O)c1ccccc1S(=O)(=O)NC(=O)Nc1nc(OC(F)F)cc(OC(F)F)n1 | inactive | –
CCCCC(CC)COC(=O)c1ccccc1C(=O)O (centres undefined) | inactive | –
N#CSCSc1nc2ccccc2s1 | – | 18.2 µM (active) and 10.5 µM (active)
